Where “and” joins values, the source holds several entries; their conditions need not be identical. Identical values can stand only once. This is part of a sample that, as a whole, favours compounds with a hit. Of some 79,000 tested, about 15% had one in any assay. More than one record can exist for a structure, and the calls need not agree. Calls of active or inactive are those of the source. Rule as the data show it: active = growth inhibition above about 70%; inactive = the rest.
Legend:
[1] = NCI Yeast Anticancer Drug Screen. Data for the rad50 strain (AID 155);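 also: 0% = growth of vehicle-only cultures of the same strain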; details: S. cerevisiae rad50 strain growth inhibition, stronger effect = higher value
In short: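 Genetically altered yeast (DNA repair pathway); compound treatment; growth inhibition vs vehicle ctrl.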

[2] = NCI Yeast Anticancer Drug Screen. Data for the mec2-1 strain (AID 157); details: S. cerevisiae mec2-1 strain, stronger effect = higher value
In short: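 Readout is yeast growth inhibition, normalised to vehicle-treated controls, in the mec2-1 strain exposed to compound.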

[3] = NCI Yeast Anticancer Drug Screen. Data for the sgs1 mgt1 strain (AID 161);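 also: 0% = growth of cultures given vehicle only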; details: S. cerevisiae sgs1 mgt1 strain, stronger effect = higher value
In short: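 Growth of a repair-deficient yeast mutant was monitored after compound treatment and expressed as inhibition relative to vehicle-treated cultures.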

[4] = NCI Yeast Anticancer Drug Screen. Data for the cln2 rad14 strain (AID 165);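 also: 0% = growth equal to vehicle treated cultures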; details: S. cerevisiae cln2 rad14 strain, stronger effect = higher value
In short: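 Relative to vehicle controls, growth inhibition of compound-treated cln2 rad14 yeast was recorded.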

[5] = NCI Yeast Anticancer Drug Screen. Data for the bub3 strain (AID 167); details: S. cerevisiae bub3 mutant strain, stronger effect = higher value
In short: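 Yeast carrying a defined mutation is treated with each compound, and growth is compared with that of vehicle-exposed cells to give inhibition.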

[6] = NCI Yeast Anticancer Drug Screen. Data for the mlh1 rad18 strain (AID 175); details: S. cerevisiae mlh1 rad18 strain growth inhibition, stronger effect = higher value
In short: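 Test agents were incubated with a yeast strain of defined genotype (DNA damage repair defect). Inhibition of growth was derived by comparison with vehicle-exposed cultures.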

[7] = at 5.0 µM (retest, dose inferred, filed as 0.5)
[8] = at 50.0 µM (retest, dose inferred, filed as 5.0)

SMILES | growth inhibition [1, 7] | growth inhibition [1, 8] | growth inhibition ([1]; at 50.0 µM) | growth inhibition [2, 7] | growth inhibition [2, 8] | growth inhibition ([2]; at 50.0 µM) | growth inhibition [3, 7] | growth inhibition [3, 8] | growth inhibition ([3]; at 50.0 µM) | growth inhibition [4, 7] | growth inhibition [4, 8] | growth inhibition ([4]; at 50.0 µM) | growth inhibition [5, 7] | growth inhibition [5, 8] | growth inhibition ([5]; at 50.0 µM) | growth inhibition [6, 7] | growth inhibition [6, 8] | growth inhibition ([6]; at 50.0 µM)
CCCCN1C(=O)C2C(C1=O)C1(Cl)C(Cl)=C(Cl)C2(Cl)C1(Cl)Cl (stereo not given) | 17% (inactive) | 98% (active) | 95.3% (active) | 17% (inactive) | 99% (active) | 96% (active) | 11% (inactive) | 98% (active) | 98.9% (active) | 13% (inactive) | 98% (active) | 99% (active) | 3% (inactive) | 98% (active) | 76.5% (active) | 21% (inactive) | 98% (active) | 76.7% (active)
FC(F)(F)c1cccc(CCl)c1 | -1% (inactive) | 3% (inactive) | 24.8% (inactive) | 0% (inactive) | 1% (inactive) | -5.7% (inactive) | -1% (inactive) | 1% (inactive) | -17.4% (inactive) | -5% (inactive) | -6% (inactive) | -20.2% (inactive) | -3% (inactive) | 7% (inactive) | -8.25% (inactive) | -2% (inactive) | 4% (inactive) | 38.5% (inactive)
Cc1ccccc1NC(=O)CBr | 39% (inactive) | 98% (active) | 98.5% (active) | 12% (inactive) | 99% (active) | 98.6% (active) | 37% (inactive) | 99% (active) | 99.3% (active) | 18% (inactive) | 98% (active) | 95.5% (active) | -38% (inactive) | 99% (active) | 98.2% (active) | 37% (inactive) | 99% (active) | 98.3% (active)
CC1CCC2(NC1)OC1CC3C4CC=C5CC(O)CCC5(C)C4CCC3(C)C1C2C (stereo not given) | 78% (active) and -4% (inactive) | 98% (active) and 99% (active) | 90.8% (active) and 98.2% (active) | 56% (inactive) and 13% (inactive) | 99% (active) and 98% (active) | 93% (active) and 99.3% (active) | 92% (active) and -3% (inactive) | 99% (active) | 91.8% (active) and 99% (active) | 72% (active) and -17% (inactive) | 99% (active) and 98% (active) | 87.5% (active) and 98.5% (active) | 93% (active) and 39% (inactive) | 99% (active) | 90.2% (active) and 99.1% (active) | 77% (active) and 4% (inactive) | 98% (active) and 99% (active) | 89% (active) and 98.8% (active)
O=C1C=CC(=O)N1c1cccc2ccccc12 (tested in a mixture with another compound) | -1% (inactive) | 1% (inactive) | 10.3% (inactive) | -39% (inactive) | -1% (inactive) | 2.7% (inactive) | 0% (inactive) | 2% (inactive) | 9.1% (inactive) | -1% (inactive) | 3% (inactive) | 15.8% (inactive) | -8% (inactive) | -5% (inactive) | 61% (inactive) | -1% (inactive) | -1% (inactive) | 12.2% (inactive)
Nc1ncc(CCCCc2ccc(NC(=O)Nc3ccc(S(=O)(=O)F)cc3)cc2)c(N)n1 | -1% (inactive) | 60% (inactive) | 98.5% (active) | -15% (inactive) | 60% (inactive) | 99.5% (active) | -17% (inactive) | 75% (active) | 99.2% (active) | -8% (inactive) | 57% (inactive) | 92.8% (active) | -4% (inactive) | 48% (inactive) | 98.8% (active) | 4% (inactive) | 84% (active) | 99.2% (active)
O=c1c2ccccc2[se]n1-c1ccccc1 | 6% (inactive) | 29% (inactive) | 70.2% (active) | -12% (inactive) | 32% (inactive) | 88.8% (active) | -4% (inactive) | 23% (inactive) | 81.3% (active) | -19% (inactive) | 26% (inactive) | 66.6% (inactive) | -15% (inactive) | 21% (inactive) | 4.2% (inactive) | -12% (inactive) | 62% (inactive) | 86% (active)
CCC1CCCCN1CC(C(C)=O)C(c1ccccc1)c1c(O)c2ccccc2oc1=O (stereo not given) | 13% (inactive) | 13% (inactive) | 78.2% (active) | 0% (inactive) | 0% (inactive) | 64.8% (inactive) | 5% (inactive) | 5% (inactive) | 79.3% (active) | -6% (inactive) | -6% (inactive) | 72.5% (active) | 6% (inactive) | 6% (inactive) | 71.3% (active) | 7% (inactive) | 7% (inactive) | 75.3% (active)
COc1ccc(CC2C(=O)NC(C)C(=O)N(C)C3C(=O)N(C)C(Cc4ccc(O)c(c4)Oc4ccc(cc4)C3O)C(=O)NC(C)C(=O)NC(C)C(=O)N2C)cc1 (stereo not given) | -8% (inactive) | 80% (active) | 75.9% (active) | 29% (inactive) | 69% (inactive) | 47.5% (inactive) | 12% (inactive) | 63% (inactive) | 54.3% (inactive) | 27% (inactive) | 88% (active) | 84.5% (active) | 19% (inactive) | 81% (active) | 65.4% (inactive) | 10% (inactive) | 87% (active) | 63% (inactive)
Fc1cccc(C2N(Cc3ccc(N(CCCl)CCCl)cc3Cl)CCCN2Cc2ccc(N(CCCl)CCCl)cc2Cl)c1 | -28% (inactive) | 92% (active) | 12.7% (inactive) | 15% (inactive) | 95% (active) | 54.5% (inactive) | -3% (inactive) | 95% (active) | -18.4% (inactive) | -5% (inactive) | 93% (active) | -6.1% (inactive) | -2% (inactive) | 92% (active) | 83.2% (active) | 6% (inactive) | 94% (active) | 9.15% (inactive)
CC1CCOC(=O)/C=C/C=C/C(=O)OC2CC3OC4C5OC5(C)C(O)CC4(COC(=O)C1O)C2(C)C31CO1 (stereo not given) | 16% (inactive) | 95% (active) | 90.3% (active) | 27% (inactive) | 90% (active) | 92% (active) | 21% (inactive) | 95% (active) | 91.5% (active) | 42% (inactive) | 97% (active) | 89.5% (active) | 18% (inactive) | 95% (active) | 89.2% (active) | 17% (inactive) | 94% (active) | 89.4% (active)
CCCCCCCCCCCC[As](=O)(O)O | 0% (inactive) | 31% (inactive) | 99.4% (active) | -1% (inactive) | 26% (inactive) | 99.3% (active) | 7% (inactive) | 48% (inactive) | 98.2% (active) | -3% (inactive) | 46% (inactive) | 98.5% (active) | 3% (inactive) | 53% (inactive) | 99.2% (active) | 6% (inactive) | 51% (inactive) | 98.9% (active)
CCC1(O)C(=O)OCc2c1cc1n(c2=O)Cc2cc3ccc(C#N)cc3nc2-1 (stereo not given) | 71% (active) | 57% (inactive) | 51% (inactive) | 11% (inactive) | -6% (inactive) | -20.8% (inactive) | 11% (inactive) | -132% (inactive) | -30.6% (inactive) | 10% (inactive) | -5% (inactive) | -16.7% (inactive) | -6% (inactive) | -63% (inactive) | -4.05% (inactive) | 10% (inactive) | -9% (inactive) | -15.6% (inactive)
O=C1C(Br)=CC2(C=C1Br)CCNc1c(O)c3c4c(c12)=NCCC=4C=N3 | 31% (inactive) | 72% (active) | 57.9% (inactive) | 15% (inactive) | 44% (inactive) | 46.5% (inactive) | 17% (inactive) | 71% (active) | 54.2% (inactive) | -1% (inactive) | 50% (inactive) | 24.9% (inactive) | -14% (inactive) | 78% (active) | 49.6% (inactive) | 25% (inactive) | 75% (active) | 57.5% (inactive)
c1cc[c]([Sn]([c]2ccccc2)([c]2ccccc2)[CH]2CCCCC2)cc1 | 1% (inactive) | 89% (active) | 92.7% (active) | 7% (inactive) | 94% (active) | 97.2% (active) | 20% (inactive) | 93% (active) | 97.7% (active) | -2% (inactive) | 91% (active) | 98.3% (active) | 1% (inactive) | 93% (active) | 98% (active) | 19% (inactive) | 91% (active) | 97% (active)

— PubChem BioAssay (NCI)
